Results: PubChem BioAssay (NCATS)
Inconclusive results are not listed. Active and inactive are the calls of the source. Unless noted, calls follow the shape of the dose curve; as a rule, active = well fitted curve in the direction sought with a large enough effect; inconclusive = small, poorly fitted or top-dose-only effect, or another doubt; inactive = no such curve, though single readings can be large; an effect the other way counts as inactive or inconclusive.

Experiments:
[1] = qHTS for differential inhibitors of proliferation of Plasmodium falciparum line 3D7 (AID 1876); also: potency is read from the fitted curve at half-maximal effect
[2] = qHTS for differential inhibitors of proliferation of Plasmodium falciparum line D10 (AID 1877);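 also: parasites grown with compound for 72 h before DNA staining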; also: potency is read from the fitted curve at half-maximal effect
[3] = qHTS for differential inhibitors of proliferation of Plasmodium falciparum line Dd2 (AID 1882); conditions: Potency: Plasmodium falciparum Dd2 proliferation inhibition; also: nearly all actives have a fitted effect of over 65% in size; also: potency is read from the fitted curve at half-maximal effect
Summary of the method: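 Dd2-infected erythrocytes (0.3% parasitemia, 2.5% hematocrit final) incubated with compound 72 h at 37 C, 5% CO2; lysed with saponin/Triton buffer containing SYBR Green I, incubated overnight in the dark, then read by fluorescence (485/535 nm). Normalized to 0.29 uM artemisinin and DMSO.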

[4] = qHTS for differential inhibitors of proliferation of Plasmodium falciparum line W2 (AID 1883); conditions: Potency: Plasmodium falciparum W2 proliferation inhibition;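 also: parasites grown with compound for 72 h before lysis and staining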; also: potency is read from the fitted curve at half-maximal effect
[5] = qHTS for differential inhibitors of proliferation of Plasmodium falciparum line HB3 (AID 1886); conditions: Potency: Plasmodium falciparum HB3 proliferation inhibition;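 also: parasites grown with compound for 72 h before SYBR Green readout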; also: potency is read from the fitted curve at half-maximal effect
[6] = target: RecQ-like DNA helicase BLM (Homo sapiens) (UniProt P54132); test: qHTS Validation Assay for Inhibitors of Bloom's syndrome helicase (BLM) (AID 2364); also: potency is read from the fitted curve at half-maximal effect
Sequence of RecQ-like DNA helicase BLM (Homo sapiens) (P54132 whole entry, looked up): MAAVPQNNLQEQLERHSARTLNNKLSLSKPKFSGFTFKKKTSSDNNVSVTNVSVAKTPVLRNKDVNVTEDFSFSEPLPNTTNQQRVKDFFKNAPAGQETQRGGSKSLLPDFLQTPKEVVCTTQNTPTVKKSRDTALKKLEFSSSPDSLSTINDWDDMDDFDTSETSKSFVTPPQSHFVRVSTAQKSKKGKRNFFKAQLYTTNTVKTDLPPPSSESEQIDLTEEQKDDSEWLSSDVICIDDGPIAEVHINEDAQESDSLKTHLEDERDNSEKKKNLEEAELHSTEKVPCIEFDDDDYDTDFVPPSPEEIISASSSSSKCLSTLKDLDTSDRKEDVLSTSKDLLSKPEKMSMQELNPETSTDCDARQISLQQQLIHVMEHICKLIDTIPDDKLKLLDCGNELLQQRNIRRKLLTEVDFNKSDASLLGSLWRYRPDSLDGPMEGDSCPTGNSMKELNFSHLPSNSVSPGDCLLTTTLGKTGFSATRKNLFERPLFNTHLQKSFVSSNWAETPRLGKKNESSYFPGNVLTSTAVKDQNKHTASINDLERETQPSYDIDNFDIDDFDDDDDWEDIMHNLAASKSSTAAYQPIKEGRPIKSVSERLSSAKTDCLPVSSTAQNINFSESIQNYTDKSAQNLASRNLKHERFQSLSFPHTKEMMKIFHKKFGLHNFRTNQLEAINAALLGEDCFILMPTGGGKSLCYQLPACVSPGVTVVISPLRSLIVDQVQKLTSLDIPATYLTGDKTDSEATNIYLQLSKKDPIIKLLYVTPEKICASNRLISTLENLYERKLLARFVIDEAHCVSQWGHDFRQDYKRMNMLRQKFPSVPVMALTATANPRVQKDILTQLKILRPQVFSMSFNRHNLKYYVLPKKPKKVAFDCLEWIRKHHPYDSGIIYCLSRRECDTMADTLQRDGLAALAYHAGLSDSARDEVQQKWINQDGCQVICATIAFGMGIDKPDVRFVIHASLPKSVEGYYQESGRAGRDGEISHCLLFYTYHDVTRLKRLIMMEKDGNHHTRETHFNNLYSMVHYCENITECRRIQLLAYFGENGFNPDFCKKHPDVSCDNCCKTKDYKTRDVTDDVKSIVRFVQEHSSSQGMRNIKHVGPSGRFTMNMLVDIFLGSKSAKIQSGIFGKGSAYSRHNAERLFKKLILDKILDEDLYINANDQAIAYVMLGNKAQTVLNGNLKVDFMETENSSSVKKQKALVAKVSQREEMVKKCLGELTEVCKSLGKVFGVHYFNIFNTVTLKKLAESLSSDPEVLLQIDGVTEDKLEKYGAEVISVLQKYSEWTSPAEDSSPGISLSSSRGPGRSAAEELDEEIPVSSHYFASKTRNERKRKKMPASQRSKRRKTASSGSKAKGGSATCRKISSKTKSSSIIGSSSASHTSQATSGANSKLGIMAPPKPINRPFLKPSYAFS
Summary of the method: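 BLM 50 nM in 25 mM Tris-HCl pH 8.0, 5 mM NaCl, 2 mM MgCl2, 1 mM DTT, 0.01% Tween-20, 2.5 ug/ml poly(dI-dC); 15 min cpd preinc, RT. Start: 200 nM forked DNA + 2 mM ATP (final). TAMRA read, 2 reads 2 h apart.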

[7] = Validation screen for inhibitors of Lassa infection (AID 463096; calls by dose curve; also: potency is read from the fitted curve at half-maximal effect)
[8] = Validation screen for small molecules that induce DNA re-replication in MCF 10A normal breast cells (AID 463097); also: nearly all actives have a fitted effect of over 60% in size; also: potency is read from the fitted curve at half-maximal effect
Summary of the method: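 DNA re-replication was detected as a rise in nuclei with elevated Hoechst fluorescence after a 48 hr compound exposure of MCF 10A cells at 37 C.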

[9] = target: Ubiquitin carboxyl-terminal hydrolase 2 (Homo sapiens) (UniProt O75604); test: qHTS Validation Assay for Inhibitors of Ubiquitin-specific Protease USP2a Using CHOP2 as the Reporter (AID 463106); also: potency is read from the fitted curve at half-maximal effect
Sequence of Ubiquitin carboxyl-terminal hydrolase 2 (Homo sapiens) (O75604 whole entry, looked up): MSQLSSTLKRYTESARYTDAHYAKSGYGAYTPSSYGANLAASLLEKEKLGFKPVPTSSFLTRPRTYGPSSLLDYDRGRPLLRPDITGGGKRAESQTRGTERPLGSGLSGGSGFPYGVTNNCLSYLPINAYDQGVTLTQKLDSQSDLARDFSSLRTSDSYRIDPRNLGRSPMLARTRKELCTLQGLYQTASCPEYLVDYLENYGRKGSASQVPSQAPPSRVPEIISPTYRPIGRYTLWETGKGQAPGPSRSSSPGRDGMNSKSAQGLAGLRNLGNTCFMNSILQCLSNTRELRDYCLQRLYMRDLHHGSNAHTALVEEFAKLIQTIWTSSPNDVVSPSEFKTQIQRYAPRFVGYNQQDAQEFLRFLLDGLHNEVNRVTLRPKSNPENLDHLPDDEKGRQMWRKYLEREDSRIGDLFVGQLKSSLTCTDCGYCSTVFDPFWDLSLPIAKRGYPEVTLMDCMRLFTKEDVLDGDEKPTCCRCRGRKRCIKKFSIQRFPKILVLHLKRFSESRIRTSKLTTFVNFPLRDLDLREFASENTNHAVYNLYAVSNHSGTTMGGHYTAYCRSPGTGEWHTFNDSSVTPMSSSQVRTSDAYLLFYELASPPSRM
Summary of the method: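 USP2 core (10nM final) was preincubated with compound for 30min at RT in 20mM Tris-HCl pH 8.0, 2mM CaCl2, 2mM beta-mercaptoethanol, 0.05% CHAPS. Ub-CHOP2 and reporter substrate (25nM each) were added, and fluorescence (Ex 485/Em 531nm) was read after 60min.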

[10] = qHTS Assay for Modulators of Human Peripheral Myelin Protein 22 (PMP22) Expression/Activity (AID 1967; active = well fitted curve in the direction sought with a large enough effect in the signal ratio; the % refers to the signal ratio)
Summary of the method: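 Quantitative HTS in a mouse Schwann cell line expressing dual click beetle luciferases: Pmp22 promoter (green) and control EF-alpha promoter (red). After 24h treatment, corrected green/red signal ratio gave %Activity relative to untreated cells.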

[11] = target: Ferritin light chain (Equus caballus) (UniProt P02791); test: qHTS Validation Assay for Identification of Novel General Anesthetics (AID 2323); also: series mostly up to about 77 µM
Sequence of Ferritin light chain (Equus caballus) (P02791 2-175 limits assumed): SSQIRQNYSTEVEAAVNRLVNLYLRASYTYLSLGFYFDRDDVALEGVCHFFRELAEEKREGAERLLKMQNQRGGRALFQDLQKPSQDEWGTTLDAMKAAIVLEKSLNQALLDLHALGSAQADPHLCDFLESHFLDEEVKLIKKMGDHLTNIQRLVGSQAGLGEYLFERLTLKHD
Summary of the method: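 Apoferritin from horse spleen (10 uM) was mixed with 1-aminoanthracene at 50% saturation in PBS, then compounds were added. After 10 min at room temperature, fluorescence was read (ex 380 nm, em 535 nm) and normalized to free-probe and complex controls.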

[12] = target: ATP-dependent DNA helicase Q1 (Homo sapiens) (UniProt P46063); test: qHTS Validation Assay for Inhibitors of RecQ-Like Dna Helicase 1 (RECQ1) (AID 2353)
Sequence of ATP-dependent DNA helicase Q1 (Homo sapiens) (P46063 whole entry, looked up): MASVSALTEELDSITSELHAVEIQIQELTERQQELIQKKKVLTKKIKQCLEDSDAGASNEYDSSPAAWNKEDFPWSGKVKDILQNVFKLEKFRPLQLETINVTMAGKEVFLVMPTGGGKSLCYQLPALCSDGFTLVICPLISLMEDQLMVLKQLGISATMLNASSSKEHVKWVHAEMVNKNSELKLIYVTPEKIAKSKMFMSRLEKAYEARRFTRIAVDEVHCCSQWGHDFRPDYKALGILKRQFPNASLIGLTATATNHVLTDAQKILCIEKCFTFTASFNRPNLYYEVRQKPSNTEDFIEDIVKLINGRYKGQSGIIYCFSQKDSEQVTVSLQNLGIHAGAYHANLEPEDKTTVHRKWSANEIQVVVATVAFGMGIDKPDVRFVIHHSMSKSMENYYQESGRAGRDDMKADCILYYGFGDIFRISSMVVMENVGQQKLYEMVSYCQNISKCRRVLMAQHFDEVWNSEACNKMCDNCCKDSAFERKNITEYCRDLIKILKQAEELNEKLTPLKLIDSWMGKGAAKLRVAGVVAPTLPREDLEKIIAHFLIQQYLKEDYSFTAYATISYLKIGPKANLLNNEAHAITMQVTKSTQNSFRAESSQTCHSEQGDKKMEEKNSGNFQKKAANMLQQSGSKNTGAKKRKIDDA
Summary of the method: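 50 nM RECQ1T1 preincubated 15 min with compound in Tris pH 8.0 buffer with MgCl2, DTT, Tween-20 and 2.5 ug/ml poly(dI-dC); started with 200 nM TAMRA/BHQ-2 forked duplex and 2 mM ATP. Unwinding read as fluorescence (525/598 nm), two reads 2 h apart.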

[13] = Cytometric Cell-Based qHTS for Inhibitors of the mTORC1 Signaling Pathway in MEF (Tsc2-/-, p53-/-) Cells (AID 2660);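 also: percent of cells above a phospho-rpS6 to PI ratio cutoff in each well; series mostly up to about 38 µM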
Summary of the method: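 Tsc2-/-, p53-/- MEFs (empty vector) exposed to compound 24 h at 37 C, fixed, stained with Alexa-488 anti-phospho-rpS6 Ser235/236 and propidium iodide. Acumen laser scanning; phospho-S6/PI ratio thresholded against 7.5 nM rapamycin, reported as % positive cells.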

[14] = High Content Imaging Cell-Based qHTS for Inhibitors of the mTORC1 Signaling Pathway in MEF (Tsc2-/-, p53-/-) Cells (AID 2666);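 also: percent of cells scored positive for phospho-rpS6 Ser235/236 immunostaining by imaging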
Summary of the method: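 Read-out: % positive cells per well, with thresholds from highest- and lowest-signal wells, based on phospho-rpS6 (Ser235/236) intensity normalized to Hoechst nuclear stain. Cells: Tsc2-/-, p53-/- MEFs carrying empty vector; compound 24 hrs, 37 degree Celsius.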

[15] = High Content Imaging Cell-Based qHTS for Inhibitors of the mTORC1 Signaling Pathway in MEF Cells (AID 2667);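 also: Tsc2-/- p53-/- MEFs stably re-expressing wild-type Tsc2 exposed 24 h; series mostly up to about 38 µM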
Summary of the method: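 MEF (Tsc2-/-, p53-/-, WT Tsc2 re-expressed); cpd 24 h, 37 °C; PFA fix; Alexa-488 anti-p-rpS6 Ser235/236, PI, Hoechst; IN Cell imaging; Hoechst/Alexa-488 intensity ratio; % active cells, thresholds set from rapamycin and DMSO wells.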

[16] = Cytometry Cell-Based qHTS for Inhibitors of the mTORC1 Signaling Pathway in MEF cells (AID 2668);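 also: Tsc2-/- p53-/- mouse embryonic fibroblasts stably re-expressing wild-type Tsc2; percent cells positive for phospho-rpS6 Ser235/236 relative to propidium iodide stain; series mostly up to about 38 µM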
Summary of the method: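 Pathway inhibition in WT Tsc2-rescued Tsc2-/-, p53-/- MEFs is measured as the Alexa-488 phospho-rpS6 to propidium iodide intensity ratio after 24 hrs of compound at 37 degree Celsius. PI-stained cell number gives viability.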

[17] = target: DNA polymerase III PolC-type (Bacillus subtilis (strain 168)) (UniProt P13267); test: qHTS Validation Assay for the Inhibitors of DNA Replication in Gram-Positive Bacteria (AID 485295);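 also: reconstituted holoenzyme with PolC plus beta clamp SSB and primase; PicoGreen fluorescence of double-stranded DNA made on primed circular M13 template; series mostly up to about 57 µM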
Sequence of DNA polymerase III PolC-type (Bacillus subtilis (strain 168)) (P13267 whole entry, looked up): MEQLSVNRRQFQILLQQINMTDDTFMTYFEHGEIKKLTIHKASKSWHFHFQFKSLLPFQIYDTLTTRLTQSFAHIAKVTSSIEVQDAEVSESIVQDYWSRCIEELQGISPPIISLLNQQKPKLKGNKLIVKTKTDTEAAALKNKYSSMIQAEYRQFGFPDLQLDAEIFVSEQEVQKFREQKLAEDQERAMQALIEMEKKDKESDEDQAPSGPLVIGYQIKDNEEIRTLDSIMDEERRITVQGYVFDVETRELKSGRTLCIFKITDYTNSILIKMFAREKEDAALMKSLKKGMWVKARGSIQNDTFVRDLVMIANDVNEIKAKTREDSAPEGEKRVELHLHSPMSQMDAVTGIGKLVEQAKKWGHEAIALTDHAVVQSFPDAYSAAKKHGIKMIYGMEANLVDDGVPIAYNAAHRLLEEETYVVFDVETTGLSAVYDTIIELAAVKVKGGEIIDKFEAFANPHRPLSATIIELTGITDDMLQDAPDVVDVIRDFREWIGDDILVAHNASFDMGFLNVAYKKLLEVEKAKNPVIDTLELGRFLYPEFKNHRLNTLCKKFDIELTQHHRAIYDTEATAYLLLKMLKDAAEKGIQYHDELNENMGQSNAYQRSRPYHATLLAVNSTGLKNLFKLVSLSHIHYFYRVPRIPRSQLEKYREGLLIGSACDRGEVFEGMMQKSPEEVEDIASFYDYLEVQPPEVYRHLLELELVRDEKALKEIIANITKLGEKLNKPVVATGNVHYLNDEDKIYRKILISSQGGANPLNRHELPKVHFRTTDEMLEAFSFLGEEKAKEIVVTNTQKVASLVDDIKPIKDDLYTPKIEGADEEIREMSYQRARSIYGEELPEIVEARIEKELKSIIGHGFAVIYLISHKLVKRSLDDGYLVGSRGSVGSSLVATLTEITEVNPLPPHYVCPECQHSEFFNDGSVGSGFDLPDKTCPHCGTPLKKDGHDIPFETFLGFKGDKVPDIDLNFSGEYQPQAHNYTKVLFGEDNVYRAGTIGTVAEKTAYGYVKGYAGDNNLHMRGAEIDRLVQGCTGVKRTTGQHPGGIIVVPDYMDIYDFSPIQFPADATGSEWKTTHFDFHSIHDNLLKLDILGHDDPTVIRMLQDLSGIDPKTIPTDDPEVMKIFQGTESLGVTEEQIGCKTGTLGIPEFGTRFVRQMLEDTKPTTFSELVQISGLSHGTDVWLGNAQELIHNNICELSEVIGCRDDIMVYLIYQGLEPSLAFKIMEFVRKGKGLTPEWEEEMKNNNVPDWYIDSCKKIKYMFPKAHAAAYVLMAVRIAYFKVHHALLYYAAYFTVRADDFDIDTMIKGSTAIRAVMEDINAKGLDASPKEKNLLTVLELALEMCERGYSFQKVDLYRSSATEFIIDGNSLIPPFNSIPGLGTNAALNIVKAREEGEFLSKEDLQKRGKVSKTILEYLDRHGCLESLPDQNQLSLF
Summary of the method: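 Primed replication of single-stranded M13Gori by a four-protein B. subtilis holoenzyme is measured at room temperature. Double-stranded product is quantified by PicoGreen fluorescence after an EDTA stop; inhibition is scaled between DMSO and EDTA controls.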

[18] = target: Tumor susceptibility gene 101 protein (Homo sapiens) (UniProt Q99816); test: qHTS Validation Assay for Iinhibitors of HIV-1 Budding by Blocking the Interaction of PTAP/TSG101 (AID 485342; calls by dose curve)
Sequence of Tumor susceptibility gene 101 protein (Homo sapiens) (Q99816 whole entry, looked up, the tested form may be a part): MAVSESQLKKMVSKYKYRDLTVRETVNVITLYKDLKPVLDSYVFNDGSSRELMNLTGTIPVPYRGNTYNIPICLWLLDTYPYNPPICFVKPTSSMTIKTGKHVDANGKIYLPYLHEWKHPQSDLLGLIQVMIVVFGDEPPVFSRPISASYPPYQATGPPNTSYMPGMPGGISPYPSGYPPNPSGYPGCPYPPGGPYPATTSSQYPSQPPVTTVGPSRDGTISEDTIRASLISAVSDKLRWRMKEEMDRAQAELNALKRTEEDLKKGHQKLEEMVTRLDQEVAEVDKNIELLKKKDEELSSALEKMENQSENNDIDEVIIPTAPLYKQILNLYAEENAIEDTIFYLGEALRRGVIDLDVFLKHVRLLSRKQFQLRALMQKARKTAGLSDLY
Summary of the method: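 Fluorescence anisotropy measured PTAP-Tsg101 interaction. Final concentrations were 10 uM protein domain and 50 nM labeled peptide, equilibrated 20 min at room temperature.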

[19] = qHTS Validation Assay to Find Inhibitors of Chronic Active B-Cell Receptor Signaling (AID 485345; active = well fitted curve in the direction sought with a large enough effect in the main read-out, with a control signal flat, not every such curve was filed as active)
Summary of the method: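 TMD8 ABC-DLBCL cells with dox-inducible green luciferase–IκBα fusion and red native luciferase; compounds 46 uM–3 nM, 4 h at 37C with doxycycline in 0.5% FBS IMDM. Green/red ratio normalized to basal and 10 uM MG-132.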

[20] = qHTS Assay for Identification of Small Molecule Inducers of Hypoxia Response (AID 2120; active = well fitted curve in the direction sought with a large enough effect in the signal ratio, with a control signal flat, not every such curve was filed as active; the % refers to the signal ratio)
Summary of the method: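 HRE-bla ME-180 cells in Opti-MEM with 0.5% dialyzed FBS, pre-plated 4-5 h, then compound titration for 17 h at 37 degrees Celsius. CCF4 loaded 2.5 h at room temperature; 460/530 nm ratio gave %Activity and AC50 for induction.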

Measured: Potency

Cc1nc(-c2ccc(-c3ccc(C(=O)N4CCc5cc6c(cc54)C4(CCN(C)CC4)CO6)cc3)c(C)c2)no1
active: [1] 12.6 µM | [2] 11.2 µM | [3] 8.91 µM | [4] 10 µM | [5] 11.2 µM | [7] 10 µM
inactive: [6]

Clc1ccc(C(c2ccc(Cl)cc2)n2cc[n+](CC(OCc3ccc(Cl)cc3Cl)c3ccc(Cl)cc3Cl)c2)cc1 (centres undefined)
active: [1] 3.55 µM | [2] 7.08 µM | [4] 3.98 µM | [5] 4.47 µM | [6] 28.2 µM | [7] 11.2 µM | [8] 11.2 µM | [9] 13.1 µM

CC[C@@H]1C(=O)OC[C@@H]1Cc1cncn1C
inactive: [1] | [2] | [3] | [5] | [10] | [11] | [12] | [6] | [7] | [8]

CCCN(CCC)[C@@H]1CCc2ccc(O)cc2C1
inactive: [1] | [2] | [5] | [10] | [11] | [12] | [13] | [14] | [15] | [16] | [7] | [8] | [9] | [17] | [18] | [19]
active: [4] 11.2 µM

O=C(O)Cc1cnc[nH]1
inactive: [1] | [2] | [3] | [4] | [5] | [11] | [12] | [13] | [14] | [15] | [16] | [7] | [8] | [9] | [18] | [19]

O=C(O)CC[N+](=O)[O-]
inactive: [1] | [2] | [3] | [4] | [5] | [10] | [11] | [12] | [13] | [14] | [15] | [16] | [7] | [8] | [9] | [17] | [18] | [19]

C[N+](C)(C)CC(=O)O
inactive: [1] | [2] | [3] | [4] | [5] | [10] | [11] | [12] | [6] | [7] | [8]

CCCCC(CC)COC(=O)c1ccccc1C(=O)OCC(CC)CCCC (centres undefined)
inactive: [20]

Nc1ccc([N+](=O)[O-])cc1
inactive: [20]

O=[N+]([O-])c1cc([N+](=O)[O-])c2ccccc2c1
inactive: [20]

CC(C)Oc1cccnc1N(C)C1CCN(Cc2ccccc2)CC1
inactive: [2] | [11] | [12] | [6] | [13] | [14] | [15] | [16] | [7] | [9] | [18] | [19]
active: [4] 4.47 µM

Nc1ccc(Sc2ccc(N)cc2)cc1
inactive: [20]

CC[C@H](CO)Nc1nc(NCc2ccccc2)c2ncn(C(C)C)c2n1
active: [1] 3.16 µM | [2] 10 µM | [4] 5.62 µM | [5] 5.62 µM
inactive: [7]

C[C@]12CCC3C(CC[C@H]4C[C@H](O)CC[C@]34C)C1CC[C@@H]2C(=O)CO (some centres undefined)
inactive: [11] | [12] | [6] | [13] | [14] | [15] | [16] | [7] | [8] | [9] | [18]
active: [2] 8.91 µM | [4] 10 µM

CCCN1CCC[C@H](c2cccc(O)c2)C1
active: [4] 11.2 µM
inactive: [1] | [5] | [10] | [11] | [12] | [13] | [14] | [15] | [16] | [7] | [8] | [9] | [17] | [18] | [19]

COc1ccc2c(c[n+](C)c3c4cc5c(cc4ccc23)OCO5)c1OC
active: [3] 11.2 µM | [4] 12.6 µM | [7] 10 µM
inactive: [11] | [12] | [14] | [15] | [16] | [9] | [18]

CCCN(CCC)C1CCc2ccc(O)cc2C1 (centres undefined)
active: [2] 10 µM | [4] 7.94 µM | [5] 11.2 µM
inactive: [10] | [11] | [12] | [6] | [13] | [14] | [15] | [16] | [7] | [8] | [9] | [18] | [19]

O=C(Cc1ccc(Cl)c(Cl)c1)N1CCCCC1CN1CCCC1 (centres undefined)
inactive: [11] | [12] | [13] | [14] | [15] | [16] | [7] | [8] | [9] | [18] | [19]
active: [1] 12.6 µM | [3] 7.94 µM | [4] 2 µM

COc1ccc(C(c2ccc(OC)cc2)C(Cl)(Cl)Cl)cc1
inactive: [20]

O=S(=O)(c1ccc(Cl)cc1)c1ccc(Cl)cc1
inactive: [20]

C#CCOC(=O)C1=CCCN(C)C1
inactive: [3] | [11] | [12] | [6] | [13] | [14] | [15] | [16] | [7] | [8] | [9] | [17] | [18] | [19]
active: [1] 12.6 µM | [4] 15.8 µM

CC(Cc1ccc(O)cc1)NCC(O)c1cc(O)cc(O)c1 (centres undefined)
inactive: [3] | [11] | [13] | [14] | [15] | [16] | [7] | [8] | [18] | [19]

CCCCc1ccc(C(=O)O)nc1
inactive: [2] | [3] | [11] | [12] | [13] | [14] | [15] | [16] | [7] | [8] | [9] | [18] | [19]
